Some of the results follow. Calls of active or inactive are those of the source.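 How the source made its calls: active means inhibition above the mean of stimulated solvent-only control wells plus 3 SD (cut at about 22% in these data); inactive means the rest.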
Assay: CNGC cAMP sensor activity inhibitors, counter-screen for NPY-Y1 potentiator/agonist project, cell-based, HEK293-CNG parental, membrane potential fluorescence, Y1 set (AID 1704);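 further: 0% = isoproterenol-stimulated DMSO wells and 100% = unstimulated DMSO wells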
Details: isoproterenol cAMP, at 3.6 µM, hits give high values
In the case of `O=C1/C(=C/c2coc3ccc(O)cc3c2=O)SC(=S)N1c1ccccc1`, the inhibition is reported as 11.7% (inactive). In the case of `CC(=O)c1ccc(NC(=O)C2CC(=O)Nc3nc4ccccc4n32)cc1` (stereo unspecified), the inhibition is reported as 32.8% (active). For `COC(=O)c1ccc(NC(=O)CN(c2ccc(C)cc2)S(=O)(=O)c2c(C)n[nH]c2C)cc1`, the inhibition was 36.6% (active). In the case of `Cc1ccccc1NCC(=O)N/N=C\c1ccc([N+](=O)[O-])s1`, the inhibition is reported as 33.8% (active). With `N#Cc1ccc(C(=O)Nc2nc(-c3cccs3)c(C(=O)C(F)(F)F)s2)cc1` the inhibition was -18.5% (inactive). With `O=[N+]([O-])c1cc(Cl)cc(/C=N/NC(=S)Nc2cc(S(=O)(=O)N3CCOCC3)ccc2Cl)c1O` the inhibition was 66.5% (active). With `O=C(c1cccs1)N1CCN(C(=O)N2CCOCC2)CC1` the inhibition was 1.33% (inactive). For `O=C(Nc1ccc2c(c1)CCC2)c1cccc(S(=O)(=O)Nc2ccccc2Cl)c1`, the inhibition was 7.5% (inactive). In the case of `CN1C(=O)c2ccccc2C(C(=O)NCCCN2CCCC2)C1c1c[nH]c2ccccc12` (stereo unspecified), the inhibition is reported as -0.85% (inactive). For `Cc1cccc(OCC(O)CN2CCN(CCN3C(=O)c4cccc5cccc(c45)C3=O)CC2)c1C` (stereo unspecified), the inhibition was 51.3% (active). In the case of `COC(=O)c1sc(-c2ccc(C(C)(C)C)cc2)cc1NC(=O)/C=C/C(=O)O`, the inhibition is reported as 24.5% (active). For `CC1=C/C(=N\OS(=O)(=O)c2ccccc2)C=CC1=O`, the inhibition was 16.7% (inactive). For `CSc1nc(-c2ccco2)nn1C(=O)c1ccccc1Cl`, the inhibition was 12.3% (inactive). For `COCCn1nnnc1C(c1ccccc1Cl)N1CCN(c2ccccc2OC)CC1` (stereo unspecified), the inhibition was -5.71% (inactive). For `O=C(Nc1ccccc1C(F)(F)F)c1cc(-c2ccc(O)cc2)on1`, the inhibition was -10.9% (inactive). For `CCn1c2ccccc2c2cc(NC(=O)Nc3ccc([N+](=O)[O-])cc3C)ccc21`, the inhibition was 16.4% (inactive).

— PubChem BioAssay AID1704 (The Scripps Research Institute Molecular Screening Center, 2009)
